Compounds with a hit are over-represented: about 4.4% of the library has one in this group of screens.
tim10-1 inh = tim10-1 yeast growth inhibition; AID 463190; S. cerevisiae tim10-1 ts strain growth, BacTiter-Glo, 24 h; 2.2% of 330,000 active; inhibition, % at 20 µM;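 active = inhibition of at least 40%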;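 also: mutant grown at 25 °C; 0% = DMSO wells with yeast and 100% = wells holding no yeast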
PfHsp90 set2 = inhibits growth of yeast expressing Plasmodium falciparum Hsp90; S. cerevisiae expressing PfHsp90, BacTiter-Glo ATP, 48 h; yeast lacking PDR1 and PDR3 efflux regulators; inhibition, % at 9.4 µM; 0.32% of 310,000 active; AID 504621;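 active = every replicate shows inhibition above about 80%, whatever the replicate mean, limit read from the data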;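 also: 0% = DMSO neutral controls and 100% = 20 µM radicicol positive controls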
tim23-1 inh = tim23-1 yeast growth inhibition | S. cerevisiae tim23-1 growth, BacTiter-Glo luminescence, 24 h | inhibition, % at 20 µM | 1.3% of 330,000 active | AID 463212;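 active = growth inhibition of the mutant yeast at or above 50%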;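 also: temperature-sensitive mutant grown at 25 °C; plate controls were DMSO-treated mutant yeast for no effect and medium wells lacking yeast for full effect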
SKKanGAS inh = SKKanGAS growth inhibition | S. pyogenes SKKanGAS, kanamycin growth, BacTiter-Glo, 6 h | inhibition, % at 7.5 µM | 1.3% of 300,000 active;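 active = mean replicate score, as percent of positive control median, at least 50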;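 also: strain carries kanamycin resistance gene driven by streptokinase promoter and grows in 40 µg/ml kanamycin; loss of luminescence reflects streptokinase promoter inhibition or plain growth inhibition; 0% = median of DMSO wells and 100% = positive control at its reference dose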
TIM10 inh = TIM10 yeast growth inhibition. S. cerevisiae TIM10 strain growth, BacTiter-Glo luminescence, 24 h. inhibition, % at 10 µM. 1.4% of 330,000 active. AID 463195;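 active = inhibition of 40% or more at the single tested concentration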;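 also: wild-type TIM10 isogenic control strain grown at permissive 25 °C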
tim10-1 confirm = confirmation of tim10-1 mutant yeast growth inhibitors. 56% of 7,400 active. S. cerevisiae tim10-1 ts strain growth, BacTiter-Glo, 24 h. AID 463213. shares compounds with tim10-1 inh. inhibition, % at 20 µM;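 active = inhibition of yeast growth at or above a set limit in either of two repeat tests at 20 µM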;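 also: tim10-1 mutant grown at permissive 25 °C to find synthetic lethal compounds; 0% = DMSO yeast wells and 100% = medium wells without yeast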
Active calls of the source: *; . = no result given.

SMILES | tim10-1 inh | PfHsp90 set2 | tim23-1 inh | SKKanGAS inh | TIM10 inh | tim10-1 confirm
COc1ccc(CNC(=O)C2CCN(S(=O)(=O)c3ccc4c(c3)CC(C)N4C(=O)C3CC3)CC2)cc1 (stereo not drawn) | 40 | 10 | 38 | -3 | 14 | 31*
Cc1cccc(-n2c(-c3csc(C)c3)n[nH]c2=S)c1 | 41* | 5 | 19 | -1 | 7 | 14
Cc1nn(Cc2ccc([N+](=O)[O-])cc2)c(=O)n1N(C)c1ncc(C(F)(F)F)cc1Cl | 43* | 9 | 27 | 4 | 24 | 27*
O=S(=O)(C/C(=C/CO)S(=O)(=O)c1ccccc1)c1ccccc1 | 44* | -32 | 26 | 3 | 18 | 19
CC(/C=N/n1c(-c2ccc(C)cc2)n[nH]c1=S)=C\c1ccco1 | 22 | -80 | 29 | 18 | 6 | .
Cc1cc(NS(=O)(=O)c2ccc(NC(=O)c3cnc(Cl)c(Cl)c3)cc2)nc(C)n1 | 5 | . | -1 | . | 8 | .
CCOc1cc(/C=C2\C(=O)N(Cc3ccc(C)cc3)C(C)=C2C(=O)OC)ccc1O | 44* | -11 | 47 | 3 | 28 | 25
CC(C)(C)C1CCc2nc(NC(=O)Cc3cn4ccsc4n3)sc2C1 (stereo not drawn) | 57* | -10 | 47 | 47 | 30 | 34*
CC(C)/C(=N\NS(=O)(=O)c1ccc(Br)cc1)c1cccs1 | 41* | 9 | 36 | 14 | 21 | 34*
COc1ccc(-n2cccc2/C=C2\C(=N)N3N=C(C(C)C)SC3=NC2=O)cc1 | 40* | -21 | 25 | 33 | 7 | 26
Cc1nn(Cc2ccc(Cl)c(Cl)c2)c(C)c1NC(=O)c1sc2ccccc2c1Cl | 41* | -30 | 28 | 25 | 37 | 41*
CC(C)NC(=O)c1onc(CSc2ccc(F)cc2)c1C(=O)NC(C)C | 11 | 8 | 21 | 2 | 7 | .
CCOc1ccc(C(=O)Nc2nnc(S(=O)(=O)Nc3ccccc3C)s2)cc1 | 0 | -15 | 12 | 31 | -8 | .
Cc1cccc(-c2cc(C(=O)Nc3cccnc3)c3ccccc3n2)c1 | 40* | 0 | 43 | 1 | 24 | 19
COc1ccc(C2=NN(C(=O)CSc3nnc(-c4ccccc4F)o3)C(c3ccco3)C2)cc1 (stereo not drawn) | 48* | 3 | 42 | 20 | 26 | 38*
CCC(C)c1ccccc1N1CC(C(=O)N(C)CC(=O)Nc2cccc(F)c2)CC1=O (stereo not drawn) | 4 | . | 1 | 9 | 1 | .
O=C(CNc1cccc2ccccc12)N/N=C/C(Br)=C/c1ccccc1 | 41* | 2 | 48 | -9 | 36 | 31*
COc1ccc(NC(=S)NNC(=O)c2ccco2)c(OC)c1 | -13 | 17 | -14 | -2 | -4 | .
CCC1=NN2C(=N)/C(=C\c3cccn3-c3ccc(Br)cc3)C(=O)N=C2S1 | . | -5 | . | 38 | . | .
CCOc1ccc(/C=N/NC(=S)NC2CC3CCC2C3)cc1 (stereo not drawn) | 32 | 0 | 19 | 20 | 15 | .
Cc1cc(C(=O)Nc2ccc(Nc3ccccc3)cc2)ccc1[N+](=O)[O-] | -13 | -20 | -2 | 1 | -4 | .
CCCC(O)(c1ccccc1)C(CN1CCOCC1)c1ccccc1 (stereo not drawn) | 41* | -3 | 33 | 4 | 17 | 19
COc1ccc(N2CCN(CCN3C(=O)c4ccccc4C3=O)CC2)cc1 | 2 | -1 | 1 | 8 | -10 | .
C(=N\Nc1nc2ccccc2s1)/c1ccc2c(c1)OCO2 | 28 | -47 | 13 | -3 | 21 | .
CC1(C)C=Cc2c(ccc(-c3coc4cc(O)ccc4c3=O)c2O)O1 | -4 | . | 14 | -4 | 3 | .
SMILES | tim10-1 inh | PfHsp90 set2 | tim23-1 inh | SKKanGAS inh | TIM10 inh | tim10-1 confirm
CCCN(CC(=O)Nc1ccccc1OC)C(=O)c1cc(-c2ccccc2)nn1-c1ccccc1 | 22 | -8 | 30 | . | 8 | .
Cc1ccc(Cn2ccnc2C(=O)Nc2ccccc2)cc1 | 31 | 10 | 15 | 14 | 5 | .
CCC(=O)Nc1ccc(C(=O)NNC(=O)c2ccccc2)cc1 | -7 | 2 | 26 | 8 | 0 | .
O=C(/C=C/c1cccs1)Nc1nccs1 | 0 | 14 | 1 | -2 | 2 | .
Cc1ccc(-c2csc(N(CCO)CCCn3c(C(F)(F)F)nc4ccccc43)n2)cc1 | 44* | -25 | -5 | 33 | -11 | 15
N=C1S/C(=C\c2ccco2)C(=O)N1c1ccc2c(c1)OCO2 | 1 | -16 | 12 | 2 | 0 | .

Bioassay records (PubChem)
